Records with an inconclusive call do not appear. Active and inactive are the calls of the source. Unless noted, calls follow the shape of the dose curve; as a rule, active = well fitted curve in the direction sought with a large enough effect; inconclusive = small, poorly fitted or top-dose-only effect, or another doubt; inactive = no such curve, though single readings can be large; an effect the other way counts as inactive or inconclusive.
Experiments:
[1] = qHTS for differential inhibitors of proliferation of Plasmodium falciparum line 7G8 (AID 1815);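 also: parasite growth measured after three days of incubation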; also: potency is read from the fitted curve at half-maximal effect
[2] = qHTS for differential inhibitors of proliferation of Plasmodium falciparum line GB4 (AID 1816); settings: Potency: Plasmodium falciparum GB4 proliferation inhibition;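 also: parasite growth measured after 72 h incubation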; also: potency is read from the fitted curve at half-maximal effect
[3] = qHTS for differential inhibitors of proliferation of Plasmodium falciparum line 3D7 (AID 1876); also: potency is read from the fitted curve at half-maximal effect
[4] = qHTS for differential inhibitors of proliferation of Plasmodium falciparum line D10 (AID 1877);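 also: parasites grown with compound for 72 h before DNA staining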; also: potency is read from the fitted curve at half-maximal effect
[5] = qHTS for differential inhibitors of proliferation of Plasmodium falciparum line W2 (AID 1883); settings: Potency: Plasmodium falciparum W2 proliferation inhibition;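 also: parasites grown with compound for 72 h before lysis and staining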; also: potency is read from the fitted curve at half-maximal effect
[6] = qHTS for differential inhibitors of proliferation of Plasmodium falciparum line HB3 (AID 1886); settings: Potency: Plasmodium falciparum HB3 proliferation inhibition;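 also: parasites grown with compound for 72 h before SYBR Green readout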; also: potency is read from the fitted curve at half-maximal effect
[7] = qHTS Assay for Modulators of Human Peripheral Myelin Protein 22 (PMP22) Expression/Activity (AID 1967; active = well fitted curve in the direction sought with a large enough effect in the signal ratio; the % refers to the signal ratio)
Procedure, shortened: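 MSC80 mouse Schwann cells stably carrying Pmp22 promoter–green click beetle luciferase plus EF-alpha–red luciferase control were dosed for 24h at 37 °C. Dual-colour luminescence was filter-overlap corrected; %Activity came from green/red ratio versus untreated cells.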

[8] = target: Ferritin light chain (Equus caballus) (UniProt P02791); test: qHTS Validation Assay for Identification of Novel General Anesthetics (AID 2323); also: series mostly up to about 77 µM
Ferritin light chain (Equus caballus), sequence (P02791 2-175 limits assumed): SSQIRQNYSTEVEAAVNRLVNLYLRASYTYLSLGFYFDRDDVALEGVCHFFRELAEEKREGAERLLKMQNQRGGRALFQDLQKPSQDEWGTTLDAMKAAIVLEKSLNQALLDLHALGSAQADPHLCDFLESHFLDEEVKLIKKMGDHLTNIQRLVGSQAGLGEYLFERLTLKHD
Procedure, shortened: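 Competitive displacement of profluorescent 1-aminoanthracene (1-AMA, 50% saturated solution in PBS) from 10 uM horse-spleen apoferritin. Compounds incubated 10 min at room temperature; fluorescence read at 380 nm excitation/535 nm emission, normalized to free 1-AMA and complex, fitted with four-parameter Hill equation.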

[9] = target: ATP-dependent DNA helicase Q1 (Homo sapiens) (UniProt P46063); test: qHTS Validation Assay for Inhibitors of RecQ-Like Dna Helicase 1 (RECQ1) (AID 2353)
ATP-dependent DNA helicase Q1 (Homo sapiens), sequence (P46063 whole entry, looked up): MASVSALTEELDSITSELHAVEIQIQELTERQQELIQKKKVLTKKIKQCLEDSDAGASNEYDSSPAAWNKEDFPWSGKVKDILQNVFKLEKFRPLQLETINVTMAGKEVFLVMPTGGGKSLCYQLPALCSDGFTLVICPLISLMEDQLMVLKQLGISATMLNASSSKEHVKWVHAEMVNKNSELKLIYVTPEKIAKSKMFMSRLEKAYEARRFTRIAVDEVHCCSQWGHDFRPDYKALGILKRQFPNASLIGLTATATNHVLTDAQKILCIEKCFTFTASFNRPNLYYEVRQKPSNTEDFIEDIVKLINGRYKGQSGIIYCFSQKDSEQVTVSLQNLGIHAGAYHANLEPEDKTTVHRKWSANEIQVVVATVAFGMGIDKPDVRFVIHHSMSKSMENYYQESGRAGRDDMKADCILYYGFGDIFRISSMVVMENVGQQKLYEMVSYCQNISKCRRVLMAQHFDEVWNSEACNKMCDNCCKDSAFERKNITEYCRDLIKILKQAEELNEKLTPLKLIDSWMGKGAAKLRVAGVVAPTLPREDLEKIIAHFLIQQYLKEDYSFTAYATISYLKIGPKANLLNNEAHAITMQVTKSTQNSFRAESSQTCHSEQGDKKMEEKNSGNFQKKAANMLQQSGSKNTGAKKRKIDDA
Procedure, shortened: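 RECQ1T1 50 nM; forked duplex (20 bp + 30-nt ss tails) 200 nM, ATP 2 mM final; pH 8.0, 2 mM MgCl2, 2.5 ug/ml poly(dI-dC); 15 min compound preincubation; discontinuous kinetic read over 2 h at RT.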

[10] = target: RecQ-like DNA helicase BLM (Homo sapiens) (UniProt P54132); test: qHTS Validation Assay for Inhibitors of Bloom's syndrome helicase (BLM) (AID 2364)
RecQ-like DNA helicase BLM (Homo sapiens), sequence (P54132 whole entry, looked up): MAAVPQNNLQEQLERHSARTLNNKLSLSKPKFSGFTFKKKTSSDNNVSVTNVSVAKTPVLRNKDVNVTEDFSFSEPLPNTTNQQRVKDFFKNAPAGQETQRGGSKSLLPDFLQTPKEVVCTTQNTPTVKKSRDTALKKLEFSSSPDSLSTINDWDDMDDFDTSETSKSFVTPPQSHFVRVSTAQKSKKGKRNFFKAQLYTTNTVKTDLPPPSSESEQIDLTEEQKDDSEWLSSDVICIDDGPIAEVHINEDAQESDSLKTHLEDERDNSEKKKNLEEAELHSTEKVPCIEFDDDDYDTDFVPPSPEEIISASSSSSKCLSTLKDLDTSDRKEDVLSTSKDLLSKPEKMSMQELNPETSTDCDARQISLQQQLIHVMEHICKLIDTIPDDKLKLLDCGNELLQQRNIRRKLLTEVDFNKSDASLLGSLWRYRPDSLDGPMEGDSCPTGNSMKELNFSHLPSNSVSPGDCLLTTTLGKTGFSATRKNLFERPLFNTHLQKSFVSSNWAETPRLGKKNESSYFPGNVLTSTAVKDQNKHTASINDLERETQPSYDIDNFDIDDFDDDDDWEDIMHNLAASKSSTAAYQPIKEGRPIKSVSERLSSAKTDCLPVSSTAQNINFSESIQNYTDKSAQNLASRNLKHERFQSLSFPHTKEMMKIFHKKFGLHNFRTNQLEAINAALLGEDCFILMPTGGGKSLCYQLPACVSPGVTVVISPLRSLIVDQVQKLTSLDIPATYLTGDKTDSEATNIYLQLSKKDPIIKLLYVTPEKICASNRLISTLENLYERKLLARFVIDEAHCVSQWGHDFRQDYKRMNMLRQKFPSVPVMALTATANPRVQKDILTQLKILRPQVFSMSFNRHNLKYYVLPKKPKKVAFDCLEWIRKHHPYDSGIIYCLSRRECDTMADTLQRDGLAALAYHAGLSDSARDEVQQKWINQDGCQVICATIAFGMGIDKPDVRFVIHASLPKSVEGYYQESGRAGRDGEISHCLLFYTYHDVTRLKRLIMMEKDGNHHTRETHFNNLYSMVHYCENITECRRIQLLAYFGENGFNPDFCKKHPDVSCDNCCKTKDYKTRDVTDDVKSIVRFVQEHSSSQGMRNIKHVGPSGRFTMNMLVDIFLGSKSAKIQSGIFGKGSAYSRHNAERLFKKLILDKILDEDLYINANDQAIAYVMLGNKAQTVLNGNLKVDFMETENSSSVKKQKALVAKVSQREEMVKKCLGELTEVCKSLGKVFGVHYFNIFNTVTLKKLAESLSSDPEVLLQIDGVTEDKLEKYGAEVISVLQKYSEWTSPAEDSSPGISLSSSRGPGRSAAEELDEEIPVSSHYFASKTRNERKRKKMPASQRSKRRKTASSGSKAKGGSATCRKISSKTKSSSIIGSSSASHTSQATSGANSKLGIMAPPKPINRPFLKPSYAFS
Procedure, shortened: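 50 nM BLM preincubated 15 min at room temperature with compound in pH 8.0 Tris buffer containing 2.5 ug/ml poly(dI-dC); started with 200 nM TAMRA/BHQ-2 forked duplex and 2 mM ATP (final). Unwinding read as TAMRA fluorescence increase, two reads 2 h apart.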

[11] = Cytometric Cell-Based qHTS for Inhibitors of the mTORC1 Signaling Pathway in MEF (Tsc2-/-, p53-/-) Cells (AID 2660);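 also: Tsc2 and p53 null MEFs carrying empty vector with compound for 24 h; percent of cells above a phospho-rpS6 to PI ratio cutoff in each well; series mostly up to about 38 µM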
Procedure, shortened: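 Immunofluorescence qHTS of rpS6 Ser235/236 phosphorylation: MEFs (Tsc2-/-, p53-/-) treated 24 h, 37 C, in DMEM + 10% FBS. Alexa-488 signal normalized to PI count, referenced to rapamycin (7.5 nM) and DMSO; PI cell number recorded for viability.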

[12] = High Content Imaging Cell-Based qHTS for Inhibitors of the mTORC1 Signaling Pathway in MEF (Tsc2-/-, p53-/-) Cells (AID 2666);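 also: percent of cells scored positive for phospho-rpS6 Ser235/236 immunostaining by imaging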
Procedure, shortened: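 MEF Tsc2-/- p53-/- (empty vector), DMEM/10% FBS; cpd 24 h 37 °C; PFA fix, Alexa-488 p-rpS6 S235/236 Ab, Hoechst; imaged; rapamycin-defined inhibition; % positive cells/well.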

[13] = High Content Imaging Cell-Based qHTS for Inhibitors of the mTORC1 Signaling Pathway in MEF Cells (AID 2667);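 also: Tsc2-/- p53-/- MEFs stably re-expressing wild-type Tsc2 exposed 24 h; series mostly up to about 38 µM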
Procedure, shortened: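 Read-out is the share of phospho-rpS6-positive cells per well, from Hoechst-normalized Alexa-488 Ser235/236 staining imaged on IN Cell. Cells: WT Tsc2-expressing Tsc2-/-, p53-/- MEFs exposed to compound for 24 hrs.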

[14] = Cytometry Cell-Based qHTS for Inhibitors of the mTORC1 Signaling Pathway in MEF cells (AID 2668);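 also: Tsc2-/- p53-/- mouse embryonic fibroblasts stably re-expressing wild-type Tsc2; percent cells positive for phospho-rpS6 Ser235/236 relative to propidium iodide stain; series mostly up to about 38 µM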
Procedure, shortened: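 WT MEFs (Tsc2-/-, p53-/- stably re-expressing WT Tsc2) in DMEM + 10% FBS received compounds 24 hrs after plating, for 24 hrs at 37 degree Celsius. Fixed cells stained with Alexa-488 anti-phospho-rpS6 Ser235/236 and propidium iodide; laser-scanning cytometry read-out.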

[15] = Validation screen for inhibitors of Lassa infection (AID 463096; calls by dose curve)
[16] = Validation screen for small molecules that induce DNA re-replication in MCF 10A normal breast cells (AID 463097); also: nearly all actives have a fitted effect of over 60% in size
Procedure, shortened: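 Readout: Hoechst nuclear fluorescence intensity, 405 ex / 500-530 em, by scanning plate imager; re-replication scored as increase in nuclei with elevated DNA content. Cells exposed to compound 48 hr, 37 C, 5% CO2 beforehand.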

[17] = target: Ubiquitin carboxyl-terminal hydrolase 2 (Homo sapiens) (UniProt O75604); test: qHTS Validation Assay for Inhibitors of Ubiquitin-specific Protease USP2a Using CHOP2 as the Reporter (AID 463106)
Ubiquitin carboxyl-terminal hydrolase 2 (Homo sapiens), sequence (O75604 whole entry, looked up): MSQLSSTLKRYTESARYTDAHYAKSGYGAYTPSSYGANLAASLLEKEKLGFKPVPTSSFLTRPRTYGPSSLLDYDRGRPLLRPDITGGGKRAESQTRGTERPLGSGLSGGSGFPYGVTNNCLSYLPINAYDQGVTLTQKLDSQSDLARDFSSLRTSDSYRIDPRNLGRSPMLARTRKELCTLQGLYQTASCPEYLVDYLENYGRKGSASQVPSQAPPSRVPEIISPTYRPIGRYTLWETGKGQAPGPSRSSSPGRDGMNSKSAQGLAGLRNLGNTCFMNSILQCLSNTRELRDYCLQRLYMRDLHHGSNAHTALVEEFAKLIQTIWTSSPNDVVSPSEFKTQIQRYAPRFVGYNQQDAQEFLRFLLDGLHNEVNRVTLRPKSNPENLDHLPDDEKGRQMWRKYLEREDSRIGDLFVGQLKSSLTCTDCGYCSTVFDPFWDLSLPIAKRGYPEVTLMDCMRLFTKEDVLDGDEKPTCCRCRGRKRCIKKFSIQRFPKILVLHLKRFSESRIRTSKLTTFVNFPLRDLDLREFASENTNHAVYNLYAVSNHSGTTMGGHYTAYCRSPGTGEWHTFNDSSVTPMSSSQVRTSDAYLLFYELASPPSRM
Procedure, shortened: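 Fluorescence read-out at Ex 485nm/Em 531nm after 60min RT, following addition of 25nM Ub-CHOP2 plus 25nM reporter substrate to USP2 core (10nM) pretreated 30min with compound. Data normalized to NEM full inhibition; concentration-response curves fitted.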

[18] = qHTS for differential inhibitors of proliferation of Plasmodium falciparum line Dd2 (AID 1882); settings: Potency: Plasmodium falciparum Dd2 proliferation inhibition; also: nearly all actives have a fitted effect of over 65% in size; also: potency is read from the fitted curve at half-maximal effect
Procedure, shortened: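 RBC culture, 0.3% parasitemia / 2.5% Hct final; cpd added by pin tool in DMSO; 72 h, 37 C, 5% CO2; lysis buffer + SYBR Green I, o/n RT dark; FI 485/535; norm. to artemisinin 0.29 uM and DMSO.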

[19] = target: Endonuclease 4 (Escherichia coli (strain K12)) (UniProt P0A6C1); test: Counterscreen for APE1 Inhibitors: qHTS Validation Assay for Inhibitors of Endonuclease IV (AID 1708)
Procedure, shortened: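 Read-out: fluorescence rise (ex 525/em 598 nm) from incision of a TAMRA/BHQ-2 double-stranded THF abasic-site substrate (50 nM), measured kinetically; third-minus-first read difference gave reaction progress. Enzyme 2 nM.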

Measured: Potency

C=CCN1CC[C@]23CCCCC2[C@H]1Cc1ccc(O)cc13 (some centres undefined)
active: [1] 11.2 µM | [2] 11.2 µM | [5] 7.08 µM
not listed: [18] | [19]
inactive: all other assays above

O=C(O)Cc1cnc[nH]1
not listed: [7] | [10] | [19]
inactive: all other assays above

CC[C@@H]1C(=O)OC[C@@H]1Cc1cncn1C
not listed: [5] | [11] | [12] | [13] | [14] | [17]
inactive: all other assays above

NCCc1c[nH]c2ccc(O)cc12
not listed: [19]
inactive: all other assays above

O=C(O)CC[N+](=O)[O-]
not listed: [10] | [19]
inactive: all other assays above

C[C@@H]1O[C@H](C[N+](C)(C)C)C[C@H]1O
not listed: [19]
inactive: all other assays above

NC(=NCCC[C@H](N)C(=O)O)N[N+](=O)[O-]
not listed: [7] | [10] | [19]
inactive: all other assays above

C[C@]12CCC3C(CC[C@H]4C[C@H](O)CC[C@]34C)C1CC[C@@H]2C(=O)CO (some centres undefined)
active: [1] 7.94 µM | [2] 14.1 µM | [4] 8.91 µM | [5] 10 µM
not listed: [3] | [6] | [7] | [18] | [19]
inactive: all other assays above

c1ccc(CCCN2CCN(CCOC(c3ccccc3)c3ccccc3)CC2)cc1
inactive: [9] | [11] | [12] | [17]
active: [1] 4.47 µM | [2] 7.08 µM | [3] 11.2 µM | [4] 10 µM | [18] 8.91 µM | [5] 3.16 µM | [6] 7.94 µM

C[N+]1(C)C2CCC1CC(OC(=O)C(CO)c1ccccc1)C2 (centres undefined)
inactive: all assays above

NC(=O)CN1CC(O)CC1=O (centres undefined)
active: [6] 2.82 µM
not listed: [10] | [19]
inactive: all other assays above

CC[C@H](CO)Nc1nc(NCc2ccccc2)c2ncn(C(C)C)c2n1
active: [1] 5.01 µM | [2] 6.31 µM | [3] 3.16 µM | [4] 10 µM | [5] 5.62 µM | [6] 5.62 µM
inactive: [15]

COc1cc(C(O)CN)ccc1O (centres undefined)
not listed: [7] | [10] | [19]
inactive: all other assays above
